Measured values taken from PubChem BioAssay AID1347075 (National Center for Advancing Translational Sciences (NCATS), 2019).
Hit rate of the full screen: of about 400,000 compounds, about 5,500 (1.4%) were called active. Roughly 9% stayed inconclusive and do not appear here. Calls follow the shape of the dose curve; as a rule, active = well fitted cell-killing curve with a large enough effect; inconclusive = small, poorly fitted or top-dose-only effect, or effect the other way; inactive = flat fitted curve, though single readings scatter. The list comes from a sample in which actives are over-represented; it also holds similar structures and randomly drawn compounds. Where a call stands in place of a potency, no number is given.

Experiment: qHTS assay for MDR1-selective chemotherapeutics: Primary screen using the parental adenocarcinoma cell KB-3-1; also: nearly all actives have a fitted effect of over 60% in size
Conditions: KB-3-1 viability, CellTiter-Glo ATP luminescence, 72 h; series mostly up to 46.1 µM
In short: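 KB-3-1 cells, DMEM (no phenol red) + 10% FBS; compound by pin transfer, 72 h, 37 °C. Readout: CellTiter-Glo luminescence after 10 min. Data normalized, curve-fitted.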
Potency is read from the fitted curve at half-maximal effect.

SMILES | Potency
COCCn1nnnc1C(c1cc2ccc(OC)cc2[nH]c1=O)N1CCc2ccccc2C1 (stereo unspecified) | inactive
CN(C)C1CN(Cc2cn(Cc3ccccc3)nn2)S(=O)(=O)C1 (stereo unspecified) | inactive
O=C(NCCNc1ccc([N+](=O)[O-])cc1Cl)c1ccccc1F | inactive
COc1cc(OC)cc(C(=O)N[C@H](C(=O)OCC(=O)NC(C)c2ccccc2)C(C)C)c1 (stereo partly specified) | inactive
CCOC(=O)c1c(-c2cccc(C)c2)csc1NC(=O)c1c(-c2ccccc2)noc1C | 5.17 µM (active)
Cc1ccc(-c2nc3ccccn3c2Nc2c(C)cccc2C)o1 | inactive
C=CCNC(=O)c1ccc2nc(-c3ccco3)c(-c3ccco3)nc2c1 | inactive
CCN(C(=O)CSc1nnc(C)n2c1cc1occc12)c1ccccc1 | inactive
CN(C)c1ccc(C=Nc2ccc(/C=C/c3ccnc4ccccc34)cc2)cc1 | inactive
Cn1c(C(=O)N2CCC(C(=O)N3CCN(c4ccccc4)CC3)CC2)cc2sccc21 | inactive
COCCNc1nc(-n2nc(C)cc2C)nc2sc3c(c12)CCCC3 | 11.6 µM (active)
OC(Cc1ccc2ccccc2n1)c1ccc(Cl)c(Cl)c1 (stereo unspecified) | inactive
Cc1ccc(CS(=O)(=O)c2ncc(Cl)c(C(=O)Nc3nnc(C)s3)n2)cc1 | 20.6 µM (active)
O=C1C=C(c2cc(C(F)(F)F)cc(C(F)(F)F)c2)C[C@@H](c2ccc3c(c2)OCO3)C1 | inactive
CCC(CC)C(=O)N1CCc2cc(OC)c(OC)cc2C1COc1ccc(F)cc1 (stereo unspecified) | inactive
Cc1cc(C(=O)OCC(=O)NCc2ccco2)c(C)n1-c1ccccc1 | 4.61 µM (active)
CCCn1ccc2c(OCC(=O)NCc3ccc(F)cc3)cccc2c1=O | inactive
CC(=O)Cn1cnc2c(cnn2-c2ccccc2)c1=O | inactive
Cc1cc(/C=C2/SC(=O)N(CC(=O)OC(C)C)C2=O)c(C)n1C | inactive
CN(C)c1ccc(/C=C/c2sc3ccccc3[n+]2CCCCBr)cc1 | 1.3 µM (active)
CCCn1c(=N)c(C(=O)NCc2ccccc2)cc2c(=O)n3cccc(C)c3nc21 | inactive

SMILES | Potency
COc1ccc(-c2noc(CSc3nnc(-c4ccccc4)n3-c3ccc(F)cc3)n2)c(OC)c1 | inactive
CCc1cccc(-n2nnc(-c3nsc(NC(=O)c4ccc(C)cc4)n3)c2C)c1 | inactive
O=S1(=O)CCOC[C@H](CC2CCCCC2)N1Cc1ccc(F)cc1 | 16.4 µM (active)
COc1cc(OC)c(N(C)C(=O)c2cc3c(=O)oc4ccccc4c3s2)cc1Cl | inactive
COc1cccc(OCC(=O)NNC(=O)c2cnccn2)c1 | inactive
COc1cc(Cl)c(C)cc1Nc1nnc(-n2nc(C)cc2C)c2ccccc12 | inactive
Cc1csc2nc(COc3ccc(NC(=O)COc4ccccc4)cc3)cc(=O)n12 | inactive
Cc1nc2ccccc2c(=O)n1-c1ccc(NS(=O)(=O)c2ccc(F)cc2F)cc1 | inactive
COC(=O)Nc1nc2ccc(Sc3ccccc3)cc2[nH]1 | 1.46 µM (active)
Clc1ccc2nc(-c3ccccc3)nc(C(Cl)Cl)c2c1 | 3.26 µM (active)
O=C(CCl)Nc1cccc(CP(=O)(c2ccccc2)c2ccccc2)c1 | 13 µM (active)
CC(NC(=O)CNC(=O)Cc1cccc2ccccc12)c1ccc(S(N)(=O)=O)cc1 (stereo unspecified) | inactive
CC1CN(S(=O)(=O)c2ccc(C(=O)Nc3sccc3C(N)=O)cc2)CC(C)O1 (stereo unspecified) | inactive
CC1=CC(C)(C)NC(=S)N1NC(=O)c1ccccc1Cl | inactive
COc1ccc(CCNC(=O)Nc2ccc3c(c2)c(=O)n(C)n3C)cc1OC | inactive
Cc1ccc2c(c1)C1CN(C)CCC1N2C(=O)c1ccccc1NS(=O)(=O)c1ccc(F)cc1C (stereo unspecified) | inactive
CC(C)C1C(=O)N(Cc2cn(CCC3OCCO3)nn2)CCS(=O)(=O)N1Cc1ccc(-c2ccccc2C(F)(F)F)cc1 (stereo unspecified) | inactive
Cc1ccc(Nc2nc(-c3ccc(O)cc3O)cs2)nc1 | 20.6 µM (active)
N#C/C(=C\c1cccc(F)c1)c1nc(-c2cc3c(ccc4ccccc43)oc2=O)cs1 | inactive
COc1ccc(CNC(=O)CSc2nc3ccccc3nc2Cc2ccccc2)cc1 | inactive
CN(C)c1ccc(/C=c2\[nH]c(=O)/c(=C/c3ccc(N(C)C)cc3)[nH]c2=O)cc1 | inactive

SMILES | Potency
O=C(COC(=O)c1ccccc1O)NCc1ccco1 | inactive
CCOc1ccc(C(NC(=O)c2cc(OC)c(OC)c(OC)c2)c2cc(Cl)c3cccnc3c2O)cc1 (stereo unspecified) | inactive
Cc1nn(CC(=O)O)c(=O)c2cc3cc(F)ccc3n12 | inactive
CCCCOc1ccc(NC(=O)c2cc3c(n(-c4ccc(Cl)cc4)c2=O)CCCC3=O)cc1 | inactive
COc1cccc(CNC(=O)c2nnn(CC(=O)Nc3cc(Cl)ccc3C)c2N)c1 | inactive
Cc1ccccc1NC(=S)N(CCCN1CCOCC1)Cc1cccs1 | inactive
Cc1cccn2c(=O)c3cc(C(=O)NC(C)c4ccccc4)c(=N)n(CCCO)c3nc12 (stereo unspecified) | inactive
C(=Nc1ccc(/C=C/c2ccnc3ccccc23)cc1)c1cc2c3c(c1)CCCN3CCC2 | inactive
NS(=O)(=O)c1ccc2nc(NC(=O)COc3ccccc3)sc2c1 | inactive
CC(=O)c1cc(-c2ccccc2)[nH]c1N1CCCC1 | inactive
CC1CCCCC1NC(=O)COc1ccc(C#N)cc1 (stereo unspecified) | inactive
CC(=O)c1c(C)oc2ccc(NS(=O)(=O)c3ccc(C(=O)O)cc3)cc12 | inactive
Cc1nc2nc(NCc3cccc(Br)c3)[nH]n2c(=O)c1Cc1ccccc1 | inactive
COc1cccc2sc(N(CCCN(C)C)C(=O)CCS(=O)(=O)c3ccccc3)nc12 | 18.4 µM (active)
CC(O)(c1cccc(F)c1)c1nc(-c2ccc3c(c2)OCO3)cs1 (stereo unspecified) | inactive
COc1ccccc1NC(=O)CSC1=Nc2ccccc2C2=NC(CC(=O)NCc3cccs3)C(=O)N12 (stereo unspecified) | inactive
CCN(CC)CCNc1ccc(Cl)cc1[N+](=O)[O-] | inactive
CCN(C(=O)COc1ccc(C(=O)c2ccccc2)cc1)c1ccccc1 | inactive
Cn1ccc2cc(S(=O)(=O)N3CCCC(C(=O)NCc4ccccc4F)C3)ccc21 (stereo unspecified) | inactive
